Unmarked numbers belong to inactive results.
Experiment: resazurin metabolic signal in A549 cells – cell-based, resazurin fluorescence, 24 h, PK04 Diversity Set, profiling panel (AID 1171); note: test concentration not given here
Conditions: A549 viability, higher = more signal, called active from +8 up or from −8 down
CO[C@H]1COC(=O)CCC[C@H](C)[C@H](OC)COC(=O)CC=C[C@@H]1C showed a z-score of 0.285.
In the case of CCO[C@H](c1cc(OC)cc([N+](=O)[O-])c1OC)[C@H](C)[C@@H](OC)[C@H](C)C=CCC(=O)OC, the z-score is reported as 0.319.
O=C1[C@H]2[C@H]3[C@H](O)[C@H](O)CC(=NOC[C@@H](O)COCc4ccco4)[C@@H]3CC[C@H]2C(=O)N1Cc1ccccc1 showed a z-score of 1.06.
Compound COC(=O)CC=C[C@@H](C)[C@@H](C=NOC[C@@H](O)COCc1ccco1)OC has a z-score of -0.329.
Compound C[C@@H](c1ccccc1)N1C(=O)[C@H]2[C@H]3[C@H](O)[C@H](O)CC(=NNC(=O)OCc4ccccc4)[C@@H]3CC[C@H]2C1=O has a z-score of -0.427.
CCOC(=O)[C@H](Cc1ccccc1)NC(=O)CCC1CC(OC(=O)NCc2ccc3c(c2)OCO3)CC2(CCCC(COC(=O)NCCOC)O2)O1 (stereo partly specified) showed a z-score of 0.32.
With CCOC(=O)CCN1C(=O)[C@H]2[C@H]3[C@H](O)[C@H](O)CC(=NNC(=O)OCc4ccccc4)[C@H]3CC[C@H]2C1=O the z-score was -0.367.
In the case of COc1ccc(O[C@H]2C=C[C@@H](c3ccccc3)O[C@@H]2COC(=O)CCC(C)=NOC[C@@H](O)COCc2ccco2)cc1, the z-score is reported as 0.402.
With CCCCOC(OCCCC)C(O)CSc1ccc2ccccc2c1 (stereo unspecified) the z-score was -0.911.
For CC(C)CON=C1C[C@@H](O)[C@@H](O)[C@@H]2[C@@H]3C(=O)N(Cc4ccc5c(c4)OCO5)C(=O)[C@@H]3CC[C@@H]12, the z-score was 0.471.
Work on COC(=O)[C@H](C)NC(=O)CCC1CC(OC(=O)NCCc2ccc(F)cc2)CC2(CCCC(COC(=O)NCCc3ccccc3OC)O2)O1 (stereo partly specified) yielded a z-score of 0.0778.
CCN1C(=O)[C@H]2[C@@H]3C(=CC[C@H]2C1=O)C(=O)[C@H]1O[C@H]1[C@H]3O gave a z-score of -1.17.
Compound C[C@H]1CC[C@@H](C(=O)O)N[C@@H]1c1cccc(N2CCCC2=O)c1 has a z-score of 0.0065.
CCOC(=O)CCN1C(=O)[C@H]2[C@H]3[C@H](O)[C@H](O)CC(=NO[C@@H]4O[C@H](CO)[C@@H](O)[C@H](O)[C@H]4O)[C@H]3CC[C@H]2C1=O showed a z-score of -0.292.
In the case of O=C1C2=CC[C@H]3C(=O)N(Cc4ccccc4)C(=O)[C@H]3[C@H]2[C@H](O)[C@@H]2O[C@H]12, the z-score is reported as 0.152.
For CC(CCC(=O)OC[C@H]1O[C@H](C#Cc2ccccc2)C=C[C@@H]1Oc1ccc(C)cc1)=NO[C@@H](C)c1cc(-c2c(C)cc(C)cc2C)no1, the z-score was -0.366.
Work on CO[C@@H]1[C@H](O)CO[C@H]1C=Cc1ccccc1 yielded a z-score of -0.587.
For COc1ccc(O[C@H]2C=C[C@@H](c3ccccc3)O[C@@H]2COC(=O)NCc2cccc3ccccc23)cc1, the z-score was 0.618.
In the case of CCOC(=O)CCN1C(=O)[C@H]2[C@@H]3C(=CC[C@H]2C1=O)C(=O)[C@H]1O[C@H]1[C@H]3O, the z-score is reported as -0.899.
COC(=O)[C@H](Cc1ccccc1)NC(=O)[C@@H](C)CO gave a z-score of -0.234.
CC(CCC(=O)OC[C@H]1O[C@H](C#Cc2ccccc2)C=C[C@@H]1Oc1ccc(C)cc1)=NO[C@H](C)c1cn([C@@H]2COC[C@H]2O)nn1 showed a z-score of -1.25.
With COC(=O)[C@H](C)NC(=O)CC=C[C@@H](C)[C@@H]1C=C[C@H](O)[C@@H](CO)O1 the z-score was -0.521.
Compound COc1ccc(O[C@H]2C=C[C@@H](c3ccccc3)O[C@@H]2CON=C(C)CCN2CCCc3nc(C)c(C)cc32)cc1 has a z-score of 0.154.
For COC(=O)[C@H](CCSC)NC(=O)CC=C[C@@H](C)CO, the z-score was -0.812.
For CC(CCN1CCc2nc(-c3ccccc3)c(-c3ccccc3)cc2C1)=NO[C@@H](C)c1cc(-c2c(C)cc(C)cc2C)no1, the z-score was 0.235.
In the case of CCOC(=O)[C@H](CC(C)C)NC(=O)CCC1CC(OC(=O)NCc2ccc3c(c2)OCO3)CC2(CCCC(COC(=O)NCCc3ccc(Cl)cc3)O2)O1 (stereo partly specified), the z-score is reported as 0.39.
In the case of CN1CCc2nc(-c3ccccc3)c(-c3ccccc3)cc2C1, the z-score is reported as 0.752.
In the case of CC(C)CON=C1C[C@@H](O)[C@@H](O)[C@@H]2[C@@H]3C(=O)N([C@@H](C)c4ccccc4)C(=O)[C@@H]3CC[C@@H]12, the z-score is reported as 0.0092.
With CC(CCC(=O)OC[C@H]1O[C@H](C#Cc2ccccc2)C=C[C@@H]1Oc1ccc(C)cc1)=NOC[C@@H](C)[C@H](OCc1ccccc1)C(C)C the z-score was 0.865.
Compound CC1(C)O[C@H]2OC([C@H](O)CON3C(=O)c4ccccc4C3=O)[C@H](O)[C@H]2O1 (stereo partly specified) has a z-score of 0.368.
With C#CCCCON=C1C[C@@H](O)[C@@H](O)[C@@H]2[C@@H]3C(=O)N(CC)C(=O)[C@@H]3CC[C@H]12 the z-score was -0.479.
Compound CCCC[C@H]1CN2[C@@H](CC[C@@H](C)[C@@H]2c2ccc(Br)cc2)C(=O)O1 has a z-score of 0.8.
Compound C[C@@H]1CC[C@H]2C(=O)O[C@@H](CN=[N+]=[N-])CN2[C@H]1c1ccc(Br)cc1 has a z-score of -0.487.
For CCOC(=O)[C@H](CC(C)C)NC(=O)CCC1CC(OC(=O)NCc2ccc3c(c2)OCO3)CC2(CCCC(COC(=O)NCCc3ccccc3OC)O2)O1 (stereo partly specified), the z-score was 1.06.
CCCNC(=O)OC[C@H]1O[C@H](CCON=C2C[C@@H](O)[C@@H](O)[C@@H]3[C@@H]4C(=O)N(CC)C(=O)[C@@H]4CC[C@@H]23)C=C[C@@H]1Oc1ccc(OC)cc1 gave a z-score of -0.454.
For COCOc1ccc(Br)cc1C(=O)C=Cc1ccc2c(c1)OCO2, the z-score was -1.56.

From PubChem BioAssay
